High-throughput results (PubChem BioAssay)
D2 antagonist: D2 dopamine receptor (human) antagonism. P14416. HEK293 TREx D2 cells, calcium flux, dopamine EC80. inhibition, % at 10 µM. 2% of 340,000 active; in the data active = inhibition above about 30%; inactive = below that, where a call was filed; also: 0% is about no effect
Target sequence (P14416 whole entry, looked up): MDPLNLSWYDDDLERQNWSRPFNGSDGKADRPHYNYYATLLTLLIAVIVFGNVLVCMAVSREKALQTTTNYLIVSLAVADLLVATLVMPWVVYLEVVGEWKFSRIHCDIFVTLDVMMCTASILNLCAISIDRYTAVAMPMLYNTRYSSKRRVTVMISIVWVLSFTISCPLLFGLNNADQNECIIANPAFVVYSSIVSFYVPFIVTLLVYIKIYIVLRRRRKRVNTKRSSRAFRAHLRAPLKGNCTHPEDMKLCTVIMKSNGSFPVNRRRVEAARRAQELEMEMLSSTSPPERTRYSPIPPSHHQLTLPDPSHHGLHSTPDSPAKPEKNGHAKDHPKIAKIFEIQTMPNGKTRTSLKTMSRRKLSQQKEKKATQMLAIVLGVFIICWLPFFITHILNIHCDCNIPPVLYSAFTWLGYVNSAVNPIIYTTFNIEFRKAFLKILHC
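Calcium flux kinetic readout in an inducible HEK293 TREx D2 line plated overnight at 30 C. After 180 s compound exposure, an EC80 dopamine challenge follows with another 180 s kinetic read to detect antagonism.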
D2 PAM-1: D2 dopamine receptor (human) potentiation | HEK293 T-REx D2, calcium flux, EC20 dopamine potentiation | 0.34% of 340,000 active | potentiation, % at 10 µM;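 active = potentiation over 3 SD above the plate norm, cut at about 30% in these data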; also: 0% is about no effect
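Using a no-wash calcium dye in inducible, force-coupled HEK293 Trex cells expressing D2, we tracked fluorescence each second for 180 s after compound, then for 180 s after EC20 dopamine to detect augmented signalling.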
D2 ag-1: human D2 receptor agonism in beta-arrestin assay; P14416; AID 624465; 0.084% of 360,000 active; activation, % (concentration not given with the values); DiscoveRx PathHunter D2 beta-arrestin, luminescence, 90 min; 100% = 57 uM dopamine signal; in the data active = activation above about 40%; inconclusive = between about 15% and that limit
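DiscoveRx PathHunter D2 beta-arrestin cells (2,100/well) attached overnight, then compound-stimulated 90 min at 37 C in HBSS/10 mM HEPES/0.1% Tween-20 buffer; beta-galactosidase complementation read by luminescence after 1 h at ambient temperature. Dopamine 57 uM final (EC100) as control.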
D2 PAM-2: potentiates the human D2 dopamine receptor allosterically; P14416; DiscoveRx D2 beta-arrestin cells, luminescence, 90 min; 100% = 57 uM dopamine signal; potentiation, % (test concentration not listed); 0.23% of 360,000 active; in the data active = potentiation above about 50%; inconclusive = mostly about 30% to 49%
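D2 cells co-treated with compound plus 50 nM dopamine (EC20) for 90 min at 37 deg C to detect potentiation. Beta-arrestin recruitment was read as enzyme-fragment luminescence after 1 h at ambient temperature. Full response was set by 57 uM dopamine.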
D2 ag-2: D2 dopamine receptor (human) agonism; HEK293 T-REx D2 cells, calcium flux agonist mode; P14416; activation, % at 2 µM; 0.53% of 340,000 active; AID 485358;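 active = activation over 3 SD above normal in the single-dose calcium agonist read, cut at about 30% in these data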; also: 0% is about no effect
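Calcium-flux readout, 1 cycle/sec over 180 s following compound pin transfer, in inducible HEK293 Trex D2 cells (force-coupled); dopamine controls included. Positive calcium responses during this window marked compounds as potential agonists.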
An asterisk follows results filed as active; ? = inconclusive; / = no result given; ! = not active in a repeat. Sampled rows, rich in hits. Any-hit rate of the full collection: about 2.4%.

SMILES | D2 antagonist | D2 PAM-1 | D2 ag-1 | D2 PAM-2 | D2 ag-2
CCOc1ccc(NC(=O)CSc2ncc3c(n2)-c2ccccc2N(Cc2ccccc2C)S3(=O)=O)cc1 | / | -7 | / | / | /
CC1(C)CC(=O)C2=C(C1)N1C(=C(C#N)C2c2ccc(Cl)cc2)N=C(N)c2ccccc21 (configuration not stated) | -12 | -3 | -3 | -7 | -2
O=C(CN1CCN(Cc2ccc(F)cc2Cl)S1(=O)=O)Nc1ccc(F)cc1 | / | 7 | / | / | -1
N#C/C(=C\C=C\c1ccccc1)C(=O)NCc1ccco1 | 37* | -5 | -2 | 5 | -1
Cc1ccc(NC(=O)/C(C#N)=C(\N)C(Cl)(Cl)Cl)nc1 | 33* | 19 | 0 | 1 | 0
O=C(CCCN1CCC(C(O)c2ccc(F)cc2)CC1)c1ccc(F)cc1 (configuration not stated) | / | / | -5 | -16 | /
Cc1cc(/C=N/n2cnnc2)c(C)n1-c1ccc(C(=O)O)cc1 | 3 | 6 | -1 | -3 | -1
COC(=O)c1ccc(C(=O)OC)c(NC(=O)CSCc2ccccc2Br)c1 | 45* | -1 | -1 | 0 | 0
c1ccc(C(c2nnnn2Cc2ccco2)N2CCN(c3nc4ccccc4s3)CC2)cc1 (configuration not stated) | 12 | 30* | 0 | 26 | -1
O=Cc1ccc2noc(-c3ccc(Cl)cc3)c2c1 | / | / | ? | 80* | /
Cc1ccc(-n2ccnc(NCCc3ccc(S(N)(=O)=O)cc3)c2=O)cc1C | / | -4 | / | / | 0
Cn1c(=O)c2c(nc(N/N=C/c3ccco3)n2C)n(C)c1=O | 52* | -1 | 2 | 4 | 0
COc1ccc(-[n+]2c(C)cc(/C=C3\Sc4ccccc4N3C)cc2C)cc1 | 48* | 3 | -5 | -8 | 55*
COc1ccc(CNC(=O)C2CCN(S(=O)(=O)c3ccc(F)cc3)CC2)cc1 | / | -20 | / | / | -2
COc1ccc(C)cc1NC(=S)NC(C)c1ccc(OC)c(OC)c1 (configuration not stated) | -11 | -2 | 0 | 53* | 1
COc1ccc(C(=O)NCC(=O)N/N=C/c2c(C)[nH]c3ccccc23)cc1 | 53* | -4 | 1 | -27 | -1
O=C(c1cccc(COc2cccc3ccccc23)c1)N1CCCC1 | -21 | 48* | 1 | 7 | 1
COc1ccnc(Oc2ccc(F)cc2)c1C(=O)N/C=N/OCc1cccc(F)c1 | 9 | -2 | 0 | -1 | 3
CSc1ncc(Cl)c(C(=O)Nc2c(C(=O)c3ccc(C)c(F)c3)oc3ccccc23)n1 | / | -6 | / | / | 0
CN(C)c1ccc(N/C=C/C(=O)c2ccco2)cc1 | -4 | 0 | 8 | 55* | 0
Cc1cc(=O)oc2cc(NC(=O)C(C)Oc3ccc(F)cc3)ccc12 (configuration not stated) | 35* | 0 | -3 | -33 | 0
Cc1ccc(C(=O)NNC2=Nc3cccc4cccc2c34)cc1 | 71* | -25 | -3 | -25 | 0
O=C(NCc1cccnc1)c1ccc(-c2ccc(Cl)cc2)o1 | -19 | -17 | 3 | -17 | 0
CC1=C(C(=O)Nc2cccnc2)C(c2ccc(F)cc2)n2nc(SCc3ccccc3)nc2N1 (configuration not stated) | / | 4 | / | / | -2
O=C(NCCC1=CCCCC1)c1ccc2c(c1)N(Cc1ccccc1F)C(=O)c1ccccc1S2=O (configuration not stated) | / | -11 | / | / | /
SMILES | D2 antagonist | D2 PAM-1 | D2 ag-1 | D2 PAM-2 | D2 ag-2
Fc1ccccc1CNc1ncnc2sccc12 | -1 | 2 | -1 | 1 | 1
S=C(Nc1ccccc1Cl)N1CCC(c2ccccc2)C1 (configuration not stated) | 2 | -6 | -4 | 2 | -1
CCc1ccc(N2CC(c3nc4ccccc4n3Cc3ccccc3C)CC2=O)cc1 (configuration not stated) | / | -12 | / | / | /
CN1CCN(C(=O)CSc2nc(-c3ccco3)cc(C(F)(F)F)n2)CC1 | -15 | -6 | 1 | -15 | -1
CCOC(=O)C1CCN(Cc2ccc(OC)cc2OC)CC1 | 23 | 12 | 0 | -15 | -1
CCOC(=O)c1ccc(Nc2nnc(C(C)(C)C)c(=O)[nH]2)cc1 | 53* | 0 | 0 | -10 | 0
CCC(=O)N1CCc2cc(Br)cc(S(=O)(=O)N3CCCC(C(=O)Nc4ccc(C(C)C)cc4)C3)c21 (configuration not stated) | / | 4 | / | / | 1
O=C(CCCCCCN1C(=O)c2ccccc2C1=O)NC1CCCCC1 | 32* | -2 | -4 | 3 | 1
CC(=O)c1c(C)[nH]c(C(=O)COC(=O)C2CC2)c1C | 32* | -1 | 2 | 1 | -3
CCOC(=O)c1ccccc1NC(=O)CN1CCCN(Cc2cccc(Cl)c2)S1(=O)=O | / | 6 | / | / | 0
COc1ccc(C2=NN(C(=O)CSc3nc(=O)n4cccc(C)c4n3)C(c3ccc(C)cc3)C2)cc1 (configuration not stated) | 34* | 0 | -3 | -22 | 1
CN(C)CCCN1c2ccccc2Sc2ccc(Cl)cc21 | 86* | -28 | 0 | -30 | 1
CC12CCC(C(=O)N(CSC(=S)N/N=C\c3ccccc3)C1=O)C2(C)C (configuration not stated) | 32* | 8 | -1 | -7 | -2
CCOc1ccc(C(=O)NCCn2cc(SCC(=O)Nc3ccc4c(c3)OCCO4)c3ccccc32)cc1 | / | 5 | / | / | 1
O=C(Nc1ccc(F)c(Cl)c1)C1CCCN(c2cnccn2)C1 (configuration not stated) | 8 | 32*! | 1 | -30 | 0
CC1=C(C(=O)OCC2CCCO2)C(c2coc3ccc(Cl)cc3c2=O)C2=C(CCCC2=O)N1 (configuration not stated) | 1 | 23 | -1 | -26 | 0
CN(C)CCN(Cc1ccc(Cl)cc1)c1ccccn1 | 59* | -21 | -3 | -22 | 1
Cc1nnc(NC(=O)CSc2nnc(C(C)NC(=O)c3ccccc3F)n2C)s1 (configuration not stated) | 16 | -10 | -2 | -5 | 0
CCN(CC)CCN(Cc1cc2cc3c(cc2[nH]c1=O)OCCO3)C(=S)NCC1CCCO1 (configuration not stated) | -14 | -6 | -2 | -5 | 2
CS(=O)(=O)N(Cc1ccc(Cl)cc1)c1ccc(C(=O)NCC2CCCO2)cc1 (configuration not stated) | 9 | 3 | 1 | 0 | 2
CC1=C(C)/C(=N/OC(=O)c2cccc([N+](=O)[O-])c2)C=CC1=O | 34* | 6 | ? | 12 | 0
Cc1ccc(S(=O)(=O)N(C)c2ccc(OCC(=O)Nc3nnc(C4CC4)s3)cc2)cc1 | 2 | 5 | 0 | 0 | 1
